RGS7-Gao: modulates binding of RGS7 to human Galphao. P09471. Multiplexed bead flow cytometry; actives lie on both sides. binding response (% of control), % at 10 µM. 0.35% of 220,000 active; in the data active = binding response below about 49% or above about 150%; inconclusive = no clear call, values can overlap the other calls; inactive = in between;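 also: fluorescent Galphao held in activated GDP-AlF4 state binding bead-coupled RGS7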
Target sequence (P09471 whole entry, looked up): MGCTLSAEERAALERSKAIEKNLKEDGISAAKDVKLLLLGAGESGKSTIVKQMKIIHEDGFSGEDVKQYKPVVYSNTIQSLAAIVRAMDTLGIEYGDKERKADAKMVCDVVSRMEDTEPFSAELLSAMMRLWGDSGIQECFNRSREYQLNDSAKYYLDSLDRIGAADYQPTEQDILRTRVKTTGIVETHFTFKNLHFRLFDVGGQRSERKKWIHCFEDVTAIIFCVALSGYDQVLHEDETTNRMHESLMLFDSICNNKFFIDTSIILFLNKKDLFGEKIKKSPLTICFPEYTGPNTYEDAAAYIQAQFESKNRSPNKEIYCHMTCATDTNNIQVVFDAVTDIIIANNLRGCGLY
Avidin fluor: avidin bead compound fluorescence profile; fluorescence (KMESF) at 10 µM; 0.38% of 220,000 active; Avidin beads, compound fluorescence 488/530 nm, flow cytometry; hits give high values; in the data active = fluorescence above about 47
RGS4-Gao reg: human RGS4-Galphao interaction regulation; P09471; Multiplexed bead flow cytometry, RGS4-Galphao binding; actives lie on both sides; binding response (% of control), % at 10 µM; 0.33% of 220,000 active; AID 1415; in the data active = binding response below about 49% or above about 150%; inactive = in between;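 also: fluorescent Galphao activated with aluminum fluoride binding bead-coupled RGS4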
GSH bead fluor: GSH bead compound fluorescence profile. fluorescence (KMESF) at 10 µM. 0.25% of 190,000 active. GSH beads flow cytometry, compound fluorescence 488/530 nm; hits give high values; in the data active = fluorescence above about 89;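 also: glutathione beads carrying GST-tagged Bcl family fusion proteins plus one bare bead set; values are compound well signal with DMSO vehicle wells as background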
RGS8-Gao reg: human RGS8-Galphao interaction regulation | P09471 | multiplexed bead flow cytometry, RGS8-Galphao binding; actives lie on both sides | response (percent of control binding), % at 10 µM | 0.34% of 220,000 active | AID 1423; in the data active = response below about 60% or above about 140%; inactive = in between;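 also: Galphao activated as the GDP aluminium fluoride complex binding bead-coupled RGS8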
RGS16-Gao: regulators of human RGS16-Galphao interaction; binding response (% of control), % at 10 µM; O15492+P09471; bead-based flow cytometry RGS16-Galphao binding, fluorescence; actives lie on both sides; 0.38% of 220,000 active;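 also: Galphao activated by GDP with aluminum fluoride before binding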
RGS-Gao: modulates binding between human RGS4 and Galphao | multiplexed bead flow cytometry, RGS–Galpha-o binding | shares compounds with RGS16-Gao | 99% of 1,600 active | AID 1504 | RGS4–Galpha-o binding response, % at 10 µM;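 also: fluorescently labeled Galpha-o bound to GDP with aluminium fluoride binding biotinylated RGS beads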
Avidin counter: interferes with biotinylated probe binding to avidin beads; streptavidin beads, fluorescein-biotin binding, flow cytometry; shares compounds with RGS16-Gao; inhibition, % at 10 µM; 1,700 tested, under 10 active; AID 1783;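 active = inhibition above 50%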;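 also: median green fluorescence of gated singlet beads compared with DMSO control wells; 0% = DMSO wells and 100% = complete loss of bead fluorescence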
RGS8-Gao single: RGS8-Galphao interaction regulation, single point confirmation; shares compounds with RGS16-Gao; bead-based flow cytometry RGS8-Galphao binding, fluorescence; actives lie on both sides; binding response (% of control), % at 10 µM; 3% of 1,700 active; in the data active = binding response below about 72% or above about 130%; inactive = in between;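 also: Galphao activated as GDP AlF4 complex before binding bead RGS8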
RGS7-Gao confirm: RGS7-Galphao interaction regulation, single point confirmation | shares compounds with RGS16-Gao | 7.8% of 1,700 active | bead-based flow cytometry RGS7-Galphao binding; actives lie on both sides | response (percent of control binding), % at 10 µM | AID 1837; in the data active = response below about 75% or above about 130%; inactive = in between;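 also: fluorescent Galphao activated with GDP and aluminum fluoride binding bead-coupled RGS7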
RGS16-Gao single: RGS16-Galphao interaction regulation, single point confirmation | shares compounds with RGS16-Gao | bead-based flow cytometry, RGS16-Galphao binding; actives lie on both sides | response (% of control binding), % at 10 µM | 4% of 1,700 active | AID 1838; in the data active = response below about 74% or above about 130%; inactive = in between;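 also: Galphao activated as the GDP aluminium fluoride complex binding bead-coupled RGS16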
RGS4-Gao confirm: confirmation of regulators of human RGS4-Galphao interaction; shares compounds with RGS16-Gao; AID 1840; binding response (% of control), % at 10 µM; RGS4-Galphao binding, multiplexed bead flow cytometry; actives lie on both sides; 4% of 1,700 active; in the data active = binding response below about 74% or above about 130%; inactive = in between
RGS19-Gao single: confirmation of regulators of human RGS19-Galphao interaction; shares compounds with RGS16-Gao; response (percent of control binding), % at 10 µM; 5% of 1,700 active; bead-based flow cytometry RGS19-Galphao binding; actives lie on both sides; in the data active = response below about 50% or above about 160%; inactive = in between;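 also: 100% = no compound control and 0% = blank background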
* = called active by the depositor; [ ] = remark or other dose. Rows were chosen to be rich in hits. Some 1.2% of all compounds tested hit in one or more screens of this group. Unless noted, no rule for the calls is given here.

`Cc1ccccc1-n1c(O)c(/C=N/N2CCOCC2)c(=O)[nH]c1=S` gave RGS7-Gao 138, Avidin fluor 78*, RGS4-Gao reg 150*[activator], GSH bead fluor 18, RGS8-Gao reg 84, RGS16-Gao 46, Avidin counter -1, RGS8-Gao single 101, RGS7-Gao confirm 101, RGS16-Gao single 104, RGS4-Gao confirm 101 and RGS19-Gao single 115.
`Cn1c(O)c(C=NCCN2CCOCC2)c(=O)n(C)c1=S` gave RGS7-Gao inconclusive, Avidin fluor 5, RGS4-Gao reg 98, RGS8-Gao reg 103 and RGS16-Gao 104.
For CCC(=NCCOc1ccc(Cl)cc1)c1c(O)n(C)c(=O)n(C)c1=O the results were RGS7-Gao 132, Avidin fluor 59*, RGS4-Gao reg 144, GSH bead fluor 31, RGS8-Gao reg 84 and RGS16-Gao 175.
Screening CCN1CC2([N+](=O)[O-])CC=C(Cl)C([N+](=O)[O-])(C1)C2 (configuration not stated) returned RGS7-Gao 100, Avidin fluor 8, RGS4-Gao reg 98, GSH bead fluor 13, RGS8-Gao reg 98 and RGS16-Gao 101.
Screening CCN1CCN(C(=O)COc2ccc(S(=O)(=O)N(C)Cc3ccccc3)cc2)CC1 returned RGS7-Gao 80, Avidin fluor 2, RGS4-Gao reg 82, GSH bead fluor 47, RGS8-Gao reg 76, RGS16-Gao 24*, RGS-Gao 82*, Avidin counter 1, RGS8-Gao single 102, RGS7-Gao confirm 102, RGS16-Gao single 101, RGS4-Gao confirm 102 and RGS19-Gao single 98.
COC(=O)C(O)(c1ccc(NC(=O)NC2CCCCC2)cc1)C(F)(F)F (configuration not stated) was read as RGS7-Gao 157*[activator], Avidin fluor 83*, RGS4-Gao reg 175*[activator], GSH bead fluor 19, RGS8-Gao reg 101, RGS16-Gao 101, Avidin counter 1, RGS8-Gao single 97, RGS7-Gao confirm 59*, RGS16-Gao single 78, RGS4-Gao confirm 73* and RGS19-Gao single 58.
For O=c1[nH]c(=S)n(Cc2ccc(F)cc2)c(O)c1C=NCC1CCCO1 (configuration not stated) the results were RGS7-Gao 99, Avidin fluor 16, RGS4-Gao reg 100, GSH bead fluor 35, RGS8-Gao reg 106 and RGS16-Gao 107.
